# Source: PubChem
# AmpC no deterg – qHTS Inhibitors of AmpC Beta-Lactamase (assay without detergent). P00811. actives 0.52% (n = 330,000). Potency, µM (series often up to 57.1 µM), for inactives: top-dose activity change, negative = inhibition, most hits filed as inhibitors. AmpC nitrocefin hydrolysis, absorbance 480 nm, 0.0001% Triton;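 also: potency is read from the fitted curve at half-maximal effect; plate controls were no compound for no effect and no enzyme for full effect; nearly all actives have a fitted effect of over 20% in size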
# Target sequence (P00811 whole entry, looked up): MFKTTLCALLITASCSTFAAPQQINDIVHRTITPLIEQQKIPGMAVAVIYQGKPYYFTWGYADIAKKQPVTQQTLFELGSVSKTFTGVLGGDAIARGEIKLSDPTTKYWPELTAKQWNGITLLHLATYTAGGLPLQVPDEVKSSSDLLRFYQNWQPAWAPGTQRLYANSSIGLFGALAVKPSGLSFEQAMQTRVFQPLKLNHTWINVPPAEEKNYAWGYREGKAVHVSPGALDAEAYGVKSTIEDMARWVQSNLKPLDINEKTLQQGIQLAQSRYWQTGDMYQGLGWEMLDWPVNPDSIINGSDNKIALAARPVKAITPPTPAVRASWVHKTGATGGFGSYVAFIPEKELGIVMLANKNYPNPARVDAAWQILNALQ
#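 AmpC (5.3 nM in the dispensed reagent) in 20 mM phosphate pH 7.0 with 0.01% (detergent screen) or 0.0001% Triton X-100 was preincubated with compounds for 15 min at room temperature. Nitrocefin was then added from an 800 uM solution, and hydrolysis was followed at 480 nm.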
# NS1 function inh – qHTS Assay for Inhibitors of Influenza NS1 Protein Function; Potency, µM (top dose mostly 46.1 µM), for the others: top-dose activity, positive = more growth; actives 0.4% (n = 270,000); AID 2326, 2010; calls by dose curve; also: potency is read from the fitted curve at half-maximal effect; actives are rising curves; nearly all actives have a fitted effect of over 50% in size
#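 In this qHTS, NS1 from influenza A is expressed in budding yeast, where it slows growth. Cells are switched from glucose to 2% galactose medium (pH 6.0, -URA), treated with compound, and growth recovery is read at OD600.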
# Cycloheximide cs – Cycloheximide Counterscreen for Small Molecule Inhibitors of Shiga Toxin; actives 12% (n = 300,000); max response, %; cell reporter, cycloheximide protein synthesis inhibition counterscreen; in the data active = max response mostly above about 13%, no sharp cut-off; inactive = mostly below about 14%; also: read at 38.3 µM for the half of the compounds with a filed dose; 0% is about no effect
# Shiga inhibitor – A qHTS for Small Molecule Inhibitors of Shiga Toxin | inhibition, % at 38.7 µM | actives 9.2% (n = 290,000) | AID 2315, 2010 | Vero cells, Shiga toxin protein synthesis inhibition reporter; in the data active = inhibition mostly above about 28%, no sharp cut-off; inactive = mostly below about 43%; also: 0% is about no effect
# AmpC inh detg – qHTS Inhibitors of AmpC Beta-Lactamase (assay with detergent) | P00811 | AmpC hydrolysis of nitrocefin, absorbance 480 nm, 0.01% Triton | Potency, µM (series often up to 114 µM), inactives show at the highest dose activity change, negative = inhibition, usual class: inhibitors | actives 0.041% (n = 370,000) | AID 485294, 2010;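 also: potency is read from the fitted curve at half-maximal effect; 0% = no-compound wells and -100% = no-enzyme wells; nearly all actives have a fitted effect of over 25% in size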
#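 20 mM phosphate pH 7.0 + 0.01% (detergent screen) or 0.0001% Triton X-100; 5.3 nM AmpC reagent; cpd preinc 15 min RT; nitrocefin (800 uM stock) to start; A480 q20 s × 4 min; Activity was normalised to no-enzyme and no-compound control wells.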
# * hit, by the source's call; u = inconclusive; x = no result shown; + = active, no number; [ ] = dose if it differs, or a comment. The sample as a whole holds a higher share of hits than the screen did. Unless noted, calls follow the shape of the dose curve; as a rule, active = well fitted curve in the direction sought with a large enough effect; inconclusive = small, poorly fitted or top-dose-only effect, or another doubt; inactive = no such curve, though single readings can be large; an effect the other way counts as inactive or inconclusive.
SMILES,AmpC no deterg,NS1 function inh,Cycloheximide cs,Shiga inhibitor,AmpC inh detg
Cc1cc(C=C2C(=O)N(C)C(=O)N(C)C2=O)c(C)n1-c1ccccc1,-20%,x,25*,53*,5%
Cc1cc(NC(=O)c2nn3cccnc3c2Cl)no1,-7%,-2%,40*,34*,4%
O=C(/C=C/c1ccc(F)cc1)N1CCN(c2ccccn2)CC1,0%,-5%,15,+,4%
CCOC(=O)c1cnc(C(F)(F)F)nc1Oc1ccccc1,2%,6%,1,20,3%
COc1ccccc1CCNC(=O)C(=O)c1cn(CC(=O)N2CCCC2)c2ccccc12,137%,2%,33*,64*,-7%
COc1ccc(NC(=O)/C(C#N)=C\c2ccc(Br)o2)cc1,-22%,-3%,22*,25,u
CCOc1ccccc1NC(=O)/C=C/c1ccccc1[N+](=O)[O-],-30%,5%,45*,6,-3%
COc1ccc(N2CC(C(=O)N/N=C/c3ccccc3)CC2=O)cc1 (stereo not drawn),-10%,0%,-2,2,1%
COc1ccc(NC(=O)CSC2=Nc3ccccc3C3=NC(CCC(=O)NC4CCCCC4)C(=O)N23)cc1Cl (stereo not drawn),x,x,x,x,12%
O=C(Nc1cccc(C(F)(F)F)c1)c1cccnc1N1CCN(c2ccccc2)CC1,78%,17%,8,-8,4%
CCOC(=O)C1=CN(C(=O)OC(C)(C)C)C(CN2C(=O)COCC2=O)C1 (stereo not drawn),x,x,1,-6,x
COc1nc(N)c(S(=O)(=O)c2ccccc2)cc1C#N,-30%,5%,1,3,0%
Cc1cc(F)ccc1NC(=O)CCS(=O)(=O)c1cc2c(cc1C)NC(=O)CO2,x,x,x,x,0%
COc1ccc(OCc2cc(C(=O)N3CCC(OC)CC3)no2)c2ccccc12,120%,-26%,41*,126*,4%
COC(=O)c1sc(-c2ccc(C(C)(C)C)cc2)cc1NC(=O)c1ccccc1C(=O)O,-7%,4%,44*,84*,1%
CCCCOC1CC(c2ccc(OCc3ccc(OC)cc3)c(OC)c2)N(C)O1 (stereo not drawn),143%,x,24*,85*,-4%
Cc1[nH]n(-c2ccccc2)c(=O)c1N=Nc1ccc(Cl)cc1,5%,-4%,0,x,-4%
O=C(NCc1cccc(C(F)(F)F)c1)c1ccc2c(c1)OCCO2,-18%,-23%,7,-7,1%
CCOc1cc(/C=N/NC(=O)c2ccc(=O)n(C)c2)ccc1O,-14%,-4%,-3,12,-10%
O=C(COC(=O)Cn1cnc2ccccc21)Nc1cc(S(=O)(=O)N2CCOCC2)ccc1Cl,-6%,-6%,-7,6,4%
CC(C)C1COC(c2cccc3ccccc23)=N1 (stereo not drawn),-14%,23%,76*,136*,-5%
COc1ccc(C(=O)N/C(=C\c2ccco2)C(=O)OCc2ccco2)cc1,-36%,-11%,34*,93*,0%
CC1=CCC2C(=O)N(c3nc(C)cc(C)n3)C(=O)C2C1 (stereo not drawn),-1%,-1%,6,12,2%
O=S(=O)(NCc1ccccc1Cl)c1cccs1,-23%,x,13,28,u
CCn1c(-c2cc(-c3ccc(OC(C)C)cc3)nc3ccccc23)n[nH]c1=S,-17%,22%,31*,44,-5%
SMILES,AmpC no deterg,NS1 function inh,Cycloheximide cs,Shiga inhibitor,AmpC inh detg
CN1CCN(c2cc(=O)n(Cc3ccc(F)cc3)c(=O)[nH]2)CC1,0.56µM*,-2%,-2,-6,2%
COc1ccc(-c2csc(NC(=O)c3ccoc3C)n2)cc1,-38%,x,41*,153*,-7%
Cc1ccc(S(=O)(=O)N(C)C)cc1NC(=O)COC(=O)c1ccc2ccccc2n1,-21%,x,x,x,-16%
O=C(Nc1ccc(F)cc1)Nc1nnc(-c2ccccc2)o1,3%,0%,-1,-10,-3%
COC(=O)c1ccccc1NS(=O)(=O)c1c(C)noc1C,-32%,-8%,0,-4,-7%
CN(CC(=O)Nc1ccc(F)cc1)C(=O)COC(=O)c1cccc(N(C)C)c1,-15%,x,x,x,-15%
CN1c2ccsc2/C(=N/Nc2ccc(F)cc2)CS1(=O)=O,-29%,x,27*,54,-8%
O=C(OCC(=O)N1CCCCC1)c1ccccc1SCC(=O)N1CCCCC1,-14%[11.4 µM],x,20*,31,-12%
c1ccc(SCc2cn(C[C@H]3CC[C@@H]([C@@H]4CC[C@H](Cn5cc(CSc6ccccc6)nn5)O4)O3)nn2)cc1,148%,3%,1,-6,u
CCOC(=O)C(CC)Sc1ncnc2c1c(-c1ccccc1)cn2-c1ccc(OC)cc1 (stereo not drawn),x,x,x,x,-2%
